The list is not random: actives were taken first. Their share in the collection is about 3.1%.
HSP90 refold inh: HSP90 refolding inhibition in rabbit reticulocyte lysate | luciferase refolding luminescence, 3 h | inhibition, % at 5.6 µM | 0.91% of 290,000 active;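 active = inhibition above the screen-wide mean plus 3 SD, computed separately per campaign, cut at about 16% in these data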;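 note: 0% = DMSO wells and 100% = 60 µM geldanamycin wells; inhibitors lower the luminescence because luciferase stays unfolded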
HSF1 inh: HSF1 inhibition; NIH3T3-HGL HSE-luciferase, MG132-induced, luminescence 8 h; hits give low values; activity change, negative = inhibition, % at 7.5 µM (by protocol); 0.77% of 300,000 active; AID 2098;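 active = more than half of replicate wells show activity change below -50%, luminescence cut by over half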;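 note: luciferase reports HSF-1 transcriptional activity via heat shock element; 0% = median of DMSO wells and -100% = zero luminescence signal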
HIF activator: HIF pathway transcriptional activation. U2OS HRE-luciferase reporter, luminescence; normalized: DMSO 0%, desferrioxamine 100%. activation, % at 7.5 µM (by protocol). 0.32% of 300,000 active;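 active = mean activation of at least 10% of the iron chelator positive control signal, with at least half of replicates also reaching 10%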
HSF1 activator: increases HSF-1 driven luciferase reporter signal. activation, % at 9 µM. AID 504408. NIH3T3-HGL HSF-1 luciferase reporter, MG132, 8 h; 100% = twice DMSO control signal. 1.7% of 300,000 active;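 active = mean replicate activation of at least 50% with a set share of replicates each reaching 50%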;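 note: 0% = median of the neutral control wells and 100% = twice that signal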
ARNT TACC3 PPI: ARNT/TACC3 interaction disruption; AlphaScreen His-ARNT PAS-B/GST-TACC3 binding, luminescence; TACC3 fragment carries E629A point mutation; 0.66% of 390,000 active; inhibition, % at 9.99 µM; AID 623870;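 active = mean inhibition of replicates at least 50% and at least half of replicates each reaching 50%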;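 note: 0% = complete ARNT plus TACC3 wells and 100% = ARNT alone without TACC3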
HSP90 confirm: confirmation of HSP90 inhibitors | shares compounds with HSP90 refold inh | rabbit reticulocyte lysate, luciferase refolding luminescence, 3 h | inhibition, % at 5.9 µM | 64% of 2,300 active | AID 1846; in the data active = inhibition above about 18%;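 note: 0% = vehicle wells and 100% = reference inhibitor wells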
luciferase ctr: firefly luciferase inhibition, HSP90 counter-screen; purified native firefly luciferase, luminescence; shares compounds with HSP90 refold inh; 48% of 2,300 active; inhibition, % at 5.9 µM; AID 1847;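 active = inhibition above the mean inhibition of all tested sample wells plus 3 SD, cut at about 10% in these data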;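 note: 0% = DMSO with luciferase and 100% = wells lacking luciferase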
Target sequence (P08659 whole entry, looked up): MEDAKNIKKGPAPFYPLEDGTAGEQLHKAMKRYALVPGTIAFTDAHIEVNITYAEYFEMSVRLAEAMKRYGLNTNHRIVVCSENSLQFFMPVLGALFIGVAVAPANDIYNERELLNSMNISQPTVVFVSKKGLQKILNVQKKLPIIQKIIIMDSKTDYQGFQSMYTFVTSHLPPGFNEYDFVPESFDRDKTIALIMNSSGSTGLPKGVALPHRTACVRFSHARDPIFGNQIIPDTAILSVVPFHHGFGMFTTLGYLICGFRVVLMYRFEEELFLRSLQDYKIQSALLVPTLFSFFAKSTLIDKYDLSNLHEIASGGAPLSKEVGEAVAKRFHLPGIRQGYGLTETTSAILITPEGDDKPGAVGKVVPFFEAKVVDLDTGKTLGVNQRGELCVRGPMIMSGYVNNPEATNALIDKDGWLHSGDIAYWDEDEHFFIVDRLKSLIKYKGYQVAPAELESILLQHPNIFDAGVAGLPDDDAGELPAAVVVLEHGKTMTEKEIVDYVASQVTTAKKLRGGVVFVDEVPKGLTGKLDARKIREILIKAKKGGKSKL
* = called active by the depositor.

For COc1ccc(/C=N/NC(=O)c2cnccn2)c(OC)c1OC the results were HSP90 refold inh -2.6, HSF1 inh -2.7, HIF activator 0.4, HSF1 activator -5.9 and ARNT TACC3 PPI -4.0.
`Cc1cc(/C=N/Nc2nc(N)ncc2[N+](=O)[O-])c(C)n1-c1cccc(C(F)(F)F)c1` gave HSP90 refold inh 33.8*, HSF1 inh -1.7, HIF activator 3.2, HSF1 activator -4.3, HSP90 confirm 28.5* and luciferase ctr 16.3*.
`O=C(O)c1ccc2nc(CO)[nH]c2c1` gave HSP90 refold inh 36.4*, HSF1 inh 3.7, HIF activator -0.3, HSF1 activator 2.9, ARNT TACC3 PPI 1.1, HSP90 confirm 20.2* and luciferase ctr -2.4.
Screening COc1ccc(N2CCN(C(CNC(=O)C(=O)NCCCn3ccnc3)c3ccco3)CC2)cc1 (stereo not drawn) returned HSP90 refold inh 1.1, HSF1 inh -0.7, HIF activator -0.1, HSF1 activator -2.3 and ARNT TACC3 PPI 2.3.
Screening Cc1ccc(S(=O)(=O)NCCCNS(=O)(=O)c2ccccc2)cc1 returned HSP90 refold inh 24.8*, HSF1 inh -0.8, HIF activator -0.3, HSF1 activator -13.3, ARNT TACC3 PPI -1.9, HSP90 confirm -7.5 and luciferase ctr -8.4.
`CCC(=O)N1CCN(c2ccccc2NC(=O)c2ccc([N+](=O)[O-])o2)CC1` gave HSP90 refold inh -2.3, HSF1 inh 24.7, HIF activator 0.2, HSF1 activator 22.5 and ARNT TACC3 PPI -15.6.
For O=C(O)c1cccc(-c2nc3ccccc3[nH]2)c1 the results were HSP90 refold inh 72.7*, HSF1 inh -28.9, HIF activator 0.6, HSF1 activator -38.2, ARNT TACC3 PPI 10.3, HSP90 confirm 80.2* and luciferase ctr 60.1*.
For C[C@@H](NC(=O)C[C@@H]1C[C@H]2c3cc(NC(=O)c4cccnc4)ccc3O[C@H]2[C@@H](CO)O1)c1ccccc1 the results were ARNT TACC3 PPI 7.9.
`CN(C)c1ccc(-c2nc3ccccc3n2C)cc1` gave HSP90 refold inh 28.4*, HSF1 inh 3.2, HIF activator -1.9, HSF1 activator 24.4, ARNT TACC3 PPI 7.0, HSP90 confirm 64.1* and luciferase ctr 53.1*.
O=S(=O)(N[C@H]1CC[C@@H](CCn2cc(C3(O)CCCC3)nn2)O[C@@H]1CO)c1ccc(F)cc1 was read as ARNT TACC3 PPI -22.4.
`CCOC(=O)N1N=C(c2ccc(C)cc2)CC1(O)C(F)(F)F` (stereo not drawn) gave HSP90 refold inh 19.9*, HSF1 inh -7.5, HIF activator 0.5, HSF1 activator 2.8, ARNT TACC3 PPI -21.8, HSP90 confirm 48.0* and luciferase ctr 43.4*.
For COc1cccc(/C=N/Nc2nccnc2Cl)c1O the results were HSP90 refold inh 55.5*, HSF1 inh 9.1, HIF activator 30.6*, HSF1 activator 16.9, HSP90 confirm 72.3* and luciferase ctr 58.8*.
`Cc1ccc(C(=O)n2c3ccccc3c3ccccc32)cc1` gave HSP90 refold inh 17.0*, HSF1 inh 1.2, HIF activator 0.6, HSF1 activator -5.8, HSP90 confirm -1.3 and luciferase ctr -20.0.
For Cc1ccccc1CN1CCN(S(C)(=O)=O)CC1 the results were HSP90 refold inh -2.6, HSF1 inh -12.9, HIF activator -0.2, HSF1 activator 0.9 and ARNT TACC3 PPI -3.1.
N#Cc1cccc(C#N)c1NCC1CCCO1 (stereo not drawn) was read as HSP90 refold inh 1.5, HSF1 inh 2.7, HIF activator -3.8, HSF1 activator 23.7 and ARNT TACC3 PPI -6.2.
CCOC(=O)Nc1cc(C(=O)OCC)c(C)nc1C was read as HSP90 refold inh 27.1*, HSF1 inh 5.6, HIF activator -0.1, HSF1 activator 22.0, ARNT TACC3 PPI -23.4, HSP90 confirm 3.0 and luciferase ctr -3.1.
COc1ccc(/C=C/C(=O)NC(=S)NNC(=O)c2cc(OC)c(OC)c(OC)c2)cc1 was read as HSP90 refold inh 25.6*, HSF1 inh -5.5, HIF activator 1.0, HSF1 activator 10.6, ARNT TACC3 PPI 2.2, HSP90 confirm 60.7* and luciferase ctr 26.9*.
Screening C[C@H]1CCCCO[C@H](CN(C)S(=O)(=O)c2cccs2)[C@@H](C)CN([C@@H](C)CO)C(=O)c2cc(NC(=O)Nc3ccccc3)ccc2O1 returned ARNT TACC3 PPI -5.2.
For CCN(Cc1ccncc1)C(=O)c1ccccc1NS(=O)(=O)c1ccc(Br)cc1 the results were HSP90 refold inh 21.5*, HSF1 inh 5.1, HIF activator 0.1, HSF1 activator -10.5, ARNT TACC3 PPI -1.3, HSP90 confirm -5.6 and luciferase ctr -10.7.
C[C@H](CO)N1C[C@H](C)[C@@H](CN(C)C(=O)CCC(F)(F)F)OCCCC[C@H](C)Oc2ccc(NS(=O)(=O)c3cn(C)cn3)cc2C1=O was read as ARNT TACC3 PPI -14.0.
COC(=O)c1ccc(NC(=O)C[n+]2ccccc2C)cc1 was read as HSP90 refold inh 19.8*, HSF1 inh -0.9, HIF activator 0.2, HSF1 activator -1.0, ARNT TACC3 PPI -7.6, HSP90 confirm 1.0 and luciferase ctr -4.1.
Screening CC(=NNC(=S)N1CCN(c2ccccn2)CC1)c1ccccn1 returned ARNT TACC3 PPI 22.4.
`Cc1ccc(NC(=O)CSCc2cc(=O)n3cc(C)sc3n2)cc1` gave HSP90 refold inh 1.0, HSF1 inh 9.9, HIF activator 0.4, HSF1 activator 16.0 and ARNT TACC3 PPI 0.2.
Screening CC(C)c1ccc(NC(=O)c2csnn2)cc1 returned HSP90 refold inh 19.7*, HSF1 inh 11.1, HIF activator 0.2, HSF1 activator 19.1, ARNT TACC3 PPI -1.7, HSP90 confirm 32.6* and luciferase ctr 23.1*.
Cc1ccc2c(c1)N(Cc1cccc(C#N)c1)C=NS2(=O)=O was read as HSP90 refold inh 2.5, HSF1 inh -5.1, HIF activator 0.6, HSF1 activator 3.4 and ARNT TACC3 PPI -1.2.
For Cc1[nH]n(-c2ccccc2)c(=O)c1N=Nc1ccc(C(N)=O)cc1 the results were HSP90 refold inh 25.2*, HSF1 inh -1.1, HIF activator 0.2, HSF1 activator -8.8, ARNT TACC3 PPI -8.1, HSP90 confirm 39.0* and luciferase ctr -5.4.
For CC(C)(C)C(=O)Nc1cc2nn(-c3ccccc3)nc2cc1Cl the results were HSP90 refold inh 79.7*, ARNT TACC3 PPI -12.9, HSP90 confirm 85.4* and luciferase ctr 85.0*.
COC(=O)CS(=O)(=O)c1nnc([C@H](Cc2ccccc2)NC(=O)OC(C)(C)C)o1 was read as HSP90 refold inh -1.3, HSF1 inh 34.6, HIF activator -0.1, HSF1 activator inconclusive and ARNT TACC3 PPI -6.2.

Screening data (PubChem)
